Holding throughout (test): DAPPL (digital affinity profiling via proximity ligation, sequencing); 10 mM Tris-HCl pH 7.5, 50 mM NaCl, 1 mM DTT, 4% glycerol, room temperature, 30 min; GST-TFs on glutathione beads, 16-mer random dsDNA library, 0.1% formaldehyde crosslink after washing; high values mean tight binding
Settings in all cases: protein: recombinant; tags: N-terminal GST; dsDNA, one strand shown

One experiment deals with T1, ERG (Homo sapiens, UniProt P11308 1-479).
T1 sequence: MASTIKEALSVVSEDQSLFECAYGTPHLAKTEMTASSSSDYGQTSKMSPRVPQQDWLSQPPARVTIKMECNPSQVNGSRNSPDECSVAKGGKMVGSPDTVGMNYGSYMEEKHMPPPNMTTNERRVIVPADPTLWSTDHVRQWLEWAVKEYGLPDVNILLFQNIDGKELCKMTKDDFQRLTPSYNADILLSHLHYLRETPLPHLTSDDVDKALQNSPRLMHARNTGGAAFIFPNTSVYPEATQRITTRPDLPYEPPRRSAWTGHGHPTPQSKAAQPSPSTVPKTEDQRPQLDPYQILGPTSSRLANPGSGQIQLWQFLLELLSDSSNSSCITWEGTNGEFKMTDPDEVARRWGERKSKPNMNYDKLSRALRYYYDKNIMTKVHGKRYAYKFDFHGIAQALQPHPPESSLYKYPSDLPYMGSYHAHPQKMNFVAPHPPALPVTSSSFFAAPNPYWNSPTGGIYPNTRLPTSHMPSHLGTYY
The method, boiled down: (§1)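 GST fusions of human transcription factors were expressed in yeast and captured with glutathione beads. Once given DNA barcodes and pooled alongside a tag-only sample, they were incubated for 30 min at room temperature with 200 nmole of a random double-stranded 16-mer DNA library in Tris/NaCl/DTT/glycerol buffer, then washed, crosslinked (0.1% formaldehyde), proximity-ligated, PCR-amplified and sequenced on an Illumina NextSeq500. The binding signal of each hexamer is its read frequency for a factor divided by its frequency for the tag-only sample.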

For the next experiment, the target named is ELF1 (Homo sapiens, UniProt P32519 1-619). The procedure, abridged: as §1
Chain of ELF1 (P32519 whole entry): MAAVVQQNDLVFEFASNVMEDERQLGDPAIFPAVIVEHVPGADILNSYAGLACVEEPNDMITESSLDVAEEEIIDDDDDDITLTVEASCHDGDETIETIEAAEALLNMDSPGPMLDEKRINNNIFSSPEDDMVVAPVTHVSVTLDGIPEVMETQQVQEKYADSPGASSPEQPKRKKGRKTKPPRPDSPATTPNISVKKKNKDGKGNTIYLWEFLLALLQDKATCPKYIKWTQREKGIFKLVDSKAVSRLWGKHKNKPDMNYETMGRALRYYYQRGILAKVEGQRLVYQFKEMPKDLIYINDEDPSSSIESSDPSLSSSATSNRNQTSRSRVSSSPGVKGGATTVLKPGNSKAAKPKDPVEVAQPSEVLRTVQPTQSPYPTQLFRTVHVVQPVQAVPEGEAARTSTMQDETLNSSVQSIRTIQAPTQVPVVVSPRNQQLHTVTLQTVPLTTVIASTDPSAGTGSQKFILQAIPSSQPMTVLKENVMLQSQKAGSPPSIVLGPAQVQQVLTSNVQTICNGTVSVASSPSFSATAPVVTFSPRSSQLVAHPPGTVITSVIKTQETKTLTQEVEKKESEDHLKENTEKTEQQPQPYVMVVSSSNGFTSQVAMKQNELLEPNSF
The target of the next experiment is T2, EHF (Homo sapiens, UniProt Q9NZC4 1-300).
T2 sequence: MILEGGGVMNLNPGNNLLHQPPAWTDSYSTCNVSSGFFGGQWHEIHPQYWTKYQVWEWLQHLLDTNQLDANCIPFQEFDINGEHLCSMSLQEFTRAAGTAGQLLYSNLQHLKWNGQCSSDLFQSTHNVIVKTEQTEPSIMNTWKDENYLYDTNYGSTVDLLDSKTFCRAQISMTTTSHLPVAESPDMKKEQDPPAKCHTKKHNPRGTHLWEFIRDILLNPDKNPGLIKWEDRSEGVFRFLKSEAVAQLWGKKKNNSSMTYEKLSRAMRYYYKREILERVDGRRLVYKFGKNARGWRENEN
The method, boiled down:
as §1

Another experiment has as its target SPIB (Homo sapiens, UniProt Q01892 1-262). The method, boiled down:
as §1

In another experiment the target is T3, FEV (Homo sapiens, UniProt Q99581 1-238).
T3 sequence: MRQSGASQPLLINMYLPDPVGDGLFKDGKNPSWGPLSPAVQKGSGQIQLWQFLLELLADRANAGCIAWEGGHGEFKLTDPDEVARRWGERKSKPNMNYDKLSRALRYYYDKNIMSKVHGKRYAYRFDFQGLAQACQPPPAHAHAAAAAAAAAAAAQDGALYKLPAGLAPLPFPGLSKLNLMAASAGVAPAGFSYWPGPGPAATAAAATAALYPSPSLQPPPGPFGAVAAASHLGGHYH
The procedure, abridged:
as §1

The target in another experiment is ETV5 (Homo sapiens, UniProt P41161 1-510). The procedure, abridged:
as §1

For the next experiment, the target named is T4, ELK4 (Homo sapiens, UniProt P28324-2 1-405).
T4 sequence: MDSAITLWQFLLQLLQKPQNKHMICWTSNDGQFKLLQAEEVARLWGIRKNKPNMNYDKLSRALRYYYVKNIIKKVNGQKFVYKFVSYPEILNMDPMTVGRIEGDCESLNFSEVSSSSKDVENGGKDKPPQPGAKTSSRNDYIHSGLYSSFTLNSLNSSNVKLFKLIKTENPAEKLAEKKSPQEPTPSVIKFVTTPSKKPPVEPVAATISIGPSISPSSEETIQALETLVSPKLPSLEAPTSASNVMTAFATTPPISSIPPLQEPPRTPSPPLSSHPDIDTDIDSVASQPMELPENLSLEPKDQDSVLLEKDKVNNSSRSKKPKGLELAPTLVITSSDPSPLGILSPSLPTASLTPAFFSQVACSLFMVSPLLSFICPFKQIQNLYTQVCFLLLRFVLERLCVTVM
The method, boiled down:
as §1

For the next experiment, the target named is T5, ETV2 (Homo sapiens, UniProt O00321 1-342).
T5 sequence: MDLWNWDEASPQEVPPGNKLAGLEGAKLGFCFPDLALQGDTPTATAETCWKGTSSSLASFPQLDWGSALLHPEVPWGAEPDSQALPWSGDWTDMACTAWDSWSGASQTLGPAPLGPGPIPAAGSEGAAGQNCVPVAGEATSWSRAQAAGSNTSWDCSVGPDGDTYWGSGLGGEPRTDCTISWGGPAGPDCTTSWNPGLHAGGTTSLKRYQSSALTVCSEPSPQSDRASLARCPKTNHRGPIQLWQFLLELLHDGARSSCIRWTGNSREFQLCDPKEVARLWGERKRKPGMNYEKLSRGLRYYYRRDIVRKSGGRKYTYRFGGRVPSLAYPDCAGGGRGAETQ
The method, boiled down: as §1

The target in the next experiment is T6, ELF3 (Homo sapiens, UniProt P78545 1-371).
T6 sequence: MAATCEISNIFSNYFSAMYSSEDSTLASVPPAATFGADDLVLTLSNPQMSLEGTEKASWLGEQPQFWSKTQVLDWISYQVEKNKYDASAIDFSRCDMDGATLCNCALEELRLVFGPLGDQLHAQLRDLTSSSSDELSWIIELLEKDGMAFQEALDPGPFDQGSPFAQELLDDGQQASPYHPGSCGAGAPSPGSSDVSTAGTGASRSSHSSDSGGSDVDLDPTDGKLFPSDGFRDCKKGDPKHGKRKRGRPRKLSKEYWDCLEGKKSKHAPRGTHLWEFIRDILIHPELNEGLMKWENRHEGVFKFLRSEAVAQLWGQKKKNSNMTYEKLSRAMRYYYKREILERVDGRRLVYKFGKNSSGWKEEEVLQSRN
The method, boiled down:
as §1

Another experiment concerns the target T7, ERF (Homo sapiens, UniProt P50548 1-548).
T7 sequence: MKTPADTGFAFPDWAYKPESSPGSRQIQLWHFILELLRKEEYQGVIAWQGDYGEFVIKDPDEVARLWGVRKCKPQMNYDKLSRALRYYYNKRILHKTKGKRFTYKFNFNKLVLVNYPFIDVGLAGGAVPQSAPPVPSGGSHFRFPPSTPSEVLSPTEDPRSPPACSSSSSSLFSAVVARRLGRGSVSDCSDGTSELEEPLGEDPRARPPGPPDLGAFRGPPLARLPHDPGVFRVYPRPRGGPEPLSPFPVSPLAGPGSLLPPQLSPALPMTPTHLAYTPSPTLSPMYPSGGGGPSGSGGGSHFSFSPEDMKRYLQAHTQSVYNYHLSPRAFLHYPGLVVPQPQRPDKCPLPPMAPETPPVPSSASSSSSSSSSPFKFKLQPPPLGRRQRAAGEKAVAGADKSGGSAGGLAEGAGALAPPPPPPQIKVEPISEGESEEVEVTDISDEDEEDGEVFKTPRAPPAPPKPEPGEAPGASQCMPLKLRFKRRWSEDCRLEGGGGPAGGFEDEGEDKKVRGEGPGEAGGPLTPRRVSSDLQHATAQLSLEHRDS
The method, boiled down:
as §1

The target in the next experiment is T8, ETV3L (Homo sapiens, UniProt Q6ZN32 1-361).
T8 sequence: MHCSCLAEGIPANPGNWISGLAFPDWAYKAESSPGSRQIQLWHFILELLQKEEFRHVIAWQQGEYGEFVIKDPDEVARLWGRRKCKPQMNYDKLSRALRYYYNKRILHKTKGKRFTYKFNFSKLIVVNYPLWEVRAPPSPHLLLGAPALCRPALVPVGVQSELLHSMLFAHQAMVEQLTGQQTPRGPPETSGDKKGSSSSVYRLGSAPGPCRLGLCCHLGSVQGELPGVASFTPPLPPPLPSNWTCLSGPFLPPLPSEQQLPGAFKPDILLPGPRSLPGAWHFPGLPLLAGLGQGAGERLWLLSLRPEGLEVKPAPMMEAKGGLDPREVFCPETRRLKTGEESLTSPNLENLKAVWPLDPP
The method, boiled down:
as §1

A further experiment deals with T9, ETS2 (Homo sapiens, UniProt P15036 1-469).
T9 sequence: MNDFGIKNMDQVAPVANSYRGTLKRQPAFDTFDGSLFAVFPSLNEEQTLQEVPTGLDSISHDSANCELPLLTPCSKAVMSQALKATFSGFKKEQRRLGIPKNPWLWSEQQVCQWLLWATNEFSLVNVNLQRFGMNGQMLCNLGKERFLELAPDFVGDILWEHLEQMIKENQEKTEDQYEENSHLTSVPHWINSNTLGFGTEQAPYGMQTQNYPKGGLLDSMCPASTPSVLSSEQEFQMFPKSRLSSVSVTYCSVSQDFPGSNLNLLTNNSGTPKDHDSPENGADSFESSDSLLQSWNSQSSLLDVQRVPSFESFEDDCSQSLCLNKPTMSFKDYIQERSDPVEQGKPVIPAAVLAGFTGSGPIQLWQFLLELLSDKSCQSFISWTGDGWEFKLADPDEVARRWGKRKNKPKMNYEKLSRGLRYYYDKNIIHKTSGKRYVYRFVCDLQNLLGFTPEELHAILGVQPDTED
The procedure, abridged:
as §1

The target in a further experiment is T10, SPDEF (Homo sapiens, UniProt O95238 1-335).
T10 sequence: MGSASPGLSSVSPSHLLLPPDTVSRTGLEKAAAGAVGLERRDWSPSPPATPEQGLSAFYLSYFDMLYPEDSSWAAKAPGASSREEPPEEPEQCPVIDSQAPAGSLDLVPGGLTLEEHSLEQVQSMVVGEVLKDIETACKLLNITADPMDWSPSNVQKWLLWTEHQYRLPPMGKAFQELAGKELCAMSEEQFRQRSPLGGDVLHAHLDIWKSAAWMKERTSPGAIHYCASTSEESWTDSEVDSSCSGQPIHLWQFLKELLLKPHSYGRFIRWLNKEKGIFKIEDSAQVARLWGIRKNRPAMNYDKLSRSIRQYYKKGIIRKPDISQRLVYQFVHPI
The procedure, abridged:
as §1

The target of another experiment is T11, ETV7 (Homo sapiens, UniProt Q9Y603 1-341).
T11 sequence: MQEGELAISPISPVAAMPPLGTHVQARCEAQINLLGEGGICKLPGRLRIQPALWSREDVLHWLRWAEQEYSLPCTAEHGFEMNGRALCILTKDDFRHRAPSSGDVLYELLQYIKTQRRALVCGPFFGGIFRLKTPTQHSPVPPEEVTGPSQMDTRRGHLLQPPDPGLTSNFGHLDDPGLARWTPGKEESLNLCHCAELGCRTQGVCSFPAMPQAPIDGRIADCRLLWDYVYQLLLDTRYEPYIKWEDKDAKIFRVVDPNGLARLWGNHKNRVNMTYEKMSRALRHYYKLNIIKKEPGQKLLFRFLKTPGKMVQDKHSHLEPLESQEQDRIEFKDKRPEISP
The method, boiled down:
as §1

The target of the next experiment is T12, ETV3 (Homo sapiens, UniProt P41162-2 1-143).
T12 sequence: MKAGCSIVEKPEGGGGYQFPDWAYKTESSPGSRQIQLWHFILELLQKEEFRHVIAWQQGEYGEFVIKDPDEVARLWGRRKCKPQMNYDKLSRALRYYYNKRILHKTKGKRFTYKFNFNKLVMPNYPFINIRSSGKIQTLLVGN
The method, boiled down:
as §1

In another experiment the target is ETV6 (Homo sapiens, UniProt P41212 1-452). The method, boiled down: as §1
Chain of ETV6 (P41212 whole entry): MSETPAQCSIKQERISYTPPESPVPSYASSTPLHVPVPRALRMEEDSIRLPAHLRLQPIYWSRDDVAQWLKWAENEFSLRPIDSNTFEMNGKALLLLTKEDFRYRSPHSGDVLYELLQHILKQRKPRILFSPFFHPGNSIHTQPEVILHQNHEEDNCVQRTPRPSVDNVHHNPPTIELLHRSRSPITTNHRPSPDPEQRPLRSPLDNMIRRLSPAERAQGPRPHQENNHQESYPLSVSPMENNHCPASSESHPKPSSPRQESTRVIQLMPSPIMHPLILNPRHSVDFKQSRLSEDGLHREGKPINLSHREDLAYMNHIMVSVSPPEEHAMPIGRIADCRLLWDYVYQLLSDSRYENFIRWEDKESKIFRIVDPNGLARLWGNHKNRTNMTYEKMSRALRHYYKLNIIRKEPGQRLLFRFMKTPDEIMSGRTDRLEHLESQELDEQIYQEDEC

Chain of SPIB (Q01892 whole entry): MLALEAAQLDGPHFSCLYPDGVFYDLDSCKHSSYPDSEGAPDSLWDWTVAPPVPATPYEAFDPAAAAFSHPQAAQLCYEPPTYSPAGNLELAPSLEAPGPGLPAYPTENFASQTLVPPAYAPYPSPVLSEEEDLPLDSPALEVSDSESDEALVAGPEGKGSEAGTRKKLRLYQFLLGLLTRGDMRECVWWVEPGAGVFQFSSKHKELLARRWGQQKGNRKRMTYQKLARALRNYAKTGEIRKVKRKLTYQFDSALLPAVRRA
Chain of ETV5 (P41161 whole entry): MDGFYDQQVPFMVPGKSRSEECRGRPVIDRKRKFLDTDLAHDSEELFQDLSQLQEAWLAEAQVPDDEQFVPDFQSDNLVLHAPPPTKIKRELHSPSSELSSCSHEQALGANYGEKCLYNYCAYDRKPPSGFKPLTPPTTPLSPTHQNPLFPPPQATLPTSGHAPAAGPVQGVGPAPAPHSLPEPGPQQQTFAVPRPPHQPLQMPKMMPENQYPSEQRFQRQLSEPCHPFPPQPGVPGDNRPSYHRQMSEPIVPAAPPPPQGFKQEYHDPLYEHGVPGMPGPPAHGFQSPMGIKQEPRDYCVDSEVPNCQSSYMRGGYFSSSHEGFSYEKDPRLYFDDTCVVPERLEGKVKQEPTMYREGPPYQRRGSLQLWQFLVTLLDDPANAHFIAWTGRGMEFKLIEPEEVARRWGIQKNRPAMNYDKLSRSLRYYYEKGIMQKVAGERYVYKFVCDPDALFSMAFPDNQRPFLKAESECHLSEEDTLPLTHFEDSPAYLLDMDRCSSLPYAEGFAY

On to TGGCTG, for which the binding signal with ERG is 1.04 fold enrichment (6-mer frequency, TF over GST control); with ELF1, 1.06 fold enrichment (6-mer frequency, TF over GST control); with EHF it was 1.23 fold enrichment (6-mer frequency, TF over GST control); in the experiment with SPIB, 1.01 fold enrichment (6-mer frequency, TF over GST control); with FEV, 1.04 fold enrichment (6-mer frequency, TF over GST control); with ETV5, 1.08 fold enrichment (6-mer frequency, TF over GST control). In addition, the binding signal with ELK4 was 1.24 fold enrichment (6-mer frequency, TF over GST control); with ETV2 it was 1.26 fold enrichment (6-mer frequency, TF over GST control); with ELF3 it was 1 fold enrichment (6-mer frequency, TF over GST control); with ERF, 1.17 fold enrichment (6-mer frequency, TF over GST control); in the experiment with ETV3L, 1.09 fold enrichment (6-mer frequency, TF over GST control); in the experiment with ETS2, 1.05 fold enrichment (6-mer frequency, TF over GST control). Further, the binding signal in the experiment with SPDEF is 1.01 fold enrichment (6-mer frequency, TF over GST control); with ETV7, 1.07 fold enrichment (6-mer frequency, TF over GST control); with ETV3, 1 fold enrichment (6-mer frequency, TF over GST control); in the experiment with ETV6 it was 1.02 fold enrichment (6-mer frequency, TF over GST control).

The values above are taken from PMC7862700, “An all-to-all approach to the identification of sequence-specific readers for epigenetic DNA modifications on cytosine”.
